Our source for the log2 fold change values is the supplement of paper PMC10849652.

About 7,900 targets were measured; listed, in parts, are those with a hit and a random draw of the rest. About 0.6% of all pairs of compound and target were hits. Values without a mark were called inactive.

Sequence of UniProt Q8NEW0 (Q8NEW0 whole entry, looked up): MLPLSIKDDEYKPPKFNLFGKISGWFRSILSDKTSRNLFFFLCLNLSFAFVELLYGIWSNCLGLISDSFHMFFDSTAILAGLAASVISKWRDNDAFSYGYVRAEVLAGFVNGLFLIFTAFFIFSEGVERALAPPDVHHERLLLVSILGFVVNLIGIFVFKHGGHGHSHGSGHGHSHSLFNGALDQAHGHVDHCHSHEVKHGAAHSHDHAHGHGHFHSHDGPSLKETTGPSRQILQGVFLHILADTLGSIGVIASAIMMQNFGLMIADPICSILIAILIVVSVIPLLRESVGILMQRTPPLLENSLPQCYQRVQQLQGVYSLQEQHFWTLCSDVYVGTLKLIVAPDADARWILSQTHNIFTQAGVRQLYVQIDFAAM
Sequence of UniProt Q5JUR7 (Q5JUR7 whole entry, looked up): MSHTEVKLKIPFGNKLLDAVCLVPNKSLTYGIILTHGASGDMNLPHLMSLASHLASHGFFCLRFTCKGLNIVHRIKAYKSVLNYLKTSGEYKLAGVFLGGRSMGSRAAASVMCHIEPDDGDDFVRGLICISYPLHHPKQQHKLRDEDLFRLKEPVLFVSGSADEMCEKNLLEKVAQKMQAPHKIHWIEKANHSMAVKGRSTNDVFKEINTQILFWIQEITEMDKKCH
Sequence of UniProt Q6PCB7 (Q6PCB7 whole entry, looked up): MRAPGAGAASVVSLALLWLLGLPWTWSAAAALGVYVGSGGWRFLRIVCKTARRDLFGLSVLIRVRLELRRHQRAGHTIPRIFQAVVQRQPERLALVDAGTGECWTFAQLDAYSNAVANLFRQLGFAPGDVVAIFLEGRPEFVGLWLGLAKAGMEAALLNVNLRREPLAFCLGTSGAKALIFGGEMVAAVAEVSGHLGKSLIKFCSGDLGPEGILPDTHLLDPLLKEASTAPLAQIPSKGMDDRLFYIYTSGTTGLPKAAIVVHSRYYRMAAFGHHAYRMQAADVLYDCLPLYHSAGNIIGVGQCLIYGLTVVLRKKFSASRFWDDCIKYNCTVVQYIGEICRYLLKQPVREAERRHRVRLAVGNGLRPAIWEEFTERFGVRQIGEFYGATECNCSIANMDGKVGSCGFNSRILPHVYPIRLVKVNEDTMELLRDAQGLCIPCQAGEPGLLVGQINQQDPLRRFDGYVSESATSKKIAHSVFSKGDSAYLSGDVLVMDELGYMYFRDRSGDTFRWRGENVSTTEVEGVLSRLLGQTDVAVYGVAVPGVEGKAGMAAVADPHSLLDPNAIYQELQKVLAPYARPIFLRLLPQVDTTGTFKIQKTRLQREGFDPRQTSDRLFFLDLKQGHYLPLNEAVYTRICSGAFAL
Sequence of UniProt Q9P016 (Q9P016 whole entry, looked up): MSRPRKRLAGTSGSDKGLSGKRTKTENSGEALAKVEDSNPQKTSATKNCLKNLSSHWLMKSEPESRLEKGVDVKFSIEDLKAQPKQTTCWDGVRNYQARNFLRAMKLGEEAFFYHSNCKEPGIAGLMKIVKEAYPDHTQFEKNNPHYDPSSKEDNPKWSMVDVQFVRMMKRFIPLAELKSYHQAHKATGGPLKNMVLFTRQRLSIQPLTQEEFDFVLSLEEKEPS
Sequence of UniProt Q86VP1 (Q86VP1 whole entry, looked up): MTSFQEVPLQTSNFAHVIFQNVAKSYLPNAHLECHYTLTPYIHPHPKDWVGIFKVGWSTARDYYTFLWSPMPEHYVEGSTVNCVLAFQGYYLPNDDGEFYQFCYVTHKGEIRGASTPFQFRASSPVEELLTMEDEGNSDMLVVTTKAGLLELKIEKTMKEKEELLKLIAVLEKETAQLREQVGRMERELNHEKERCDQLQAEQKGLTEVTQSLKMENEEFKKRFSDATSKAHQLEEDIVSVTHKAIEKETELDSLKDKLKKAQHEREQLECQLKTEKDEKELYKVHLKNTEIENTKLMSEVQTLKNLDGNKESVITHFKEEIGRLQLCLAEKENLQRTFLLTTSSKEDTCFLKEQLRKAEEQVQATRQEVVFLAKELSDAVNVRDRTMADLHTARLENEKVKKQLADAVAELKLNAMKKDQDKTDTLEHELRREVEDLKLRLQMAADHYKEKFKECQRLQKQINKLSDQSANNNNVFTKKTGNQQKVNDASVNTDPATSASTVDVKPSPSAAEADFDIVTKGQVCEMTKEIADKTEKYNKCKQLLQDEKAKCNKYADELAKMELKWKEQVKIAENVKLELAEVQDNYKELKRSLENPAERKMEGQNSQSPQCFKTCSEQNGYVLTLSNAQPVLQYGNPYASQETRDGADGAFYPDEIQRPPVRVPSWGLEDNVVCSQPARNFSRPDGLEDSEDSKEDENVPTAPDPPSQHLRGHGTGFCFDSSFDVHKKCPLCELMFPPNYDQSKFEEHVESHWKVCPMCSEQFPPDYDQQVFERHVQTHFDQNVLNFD
Sequence of UniProt Q9UKI8 (Q9UKI8 whole entry, looked up): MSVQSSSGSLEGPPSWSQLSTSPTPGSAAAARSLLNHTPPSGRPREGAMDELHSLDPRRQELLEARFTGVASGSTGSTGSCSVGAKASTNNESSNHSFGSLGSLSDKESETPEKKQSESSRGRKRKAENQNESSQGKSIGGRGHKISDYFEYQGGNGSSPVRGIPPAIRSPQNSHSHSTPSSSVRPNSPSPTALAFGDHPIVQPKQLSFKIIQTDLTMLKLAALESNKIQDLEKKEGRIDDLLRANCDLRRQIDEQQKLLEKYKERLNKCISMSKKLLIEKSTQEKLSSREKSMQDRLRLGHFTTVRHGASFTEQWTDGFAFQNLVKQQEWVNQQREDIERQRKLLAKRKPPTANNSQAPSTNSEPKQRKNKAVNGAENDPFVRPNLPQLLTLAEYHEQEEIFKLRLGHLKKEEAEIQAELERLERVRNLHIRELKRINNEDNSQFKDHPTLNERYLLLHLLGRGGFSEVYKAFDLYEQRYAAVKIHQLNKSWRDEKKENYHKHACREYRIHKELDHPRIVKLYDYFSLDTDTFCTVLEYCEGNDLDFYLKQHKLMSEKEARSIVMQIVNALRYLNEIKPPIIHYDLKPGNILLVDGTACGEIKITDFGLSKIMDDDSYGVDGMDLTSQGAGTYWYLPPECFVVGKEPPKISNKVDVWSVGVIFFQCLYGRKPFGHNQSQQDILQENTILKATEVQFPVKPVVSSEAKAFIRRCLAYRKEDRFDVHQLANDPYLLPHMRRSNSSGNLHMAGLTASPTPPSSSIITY
Sequence of UniProt P30626 (P30626 whole entry, looked up): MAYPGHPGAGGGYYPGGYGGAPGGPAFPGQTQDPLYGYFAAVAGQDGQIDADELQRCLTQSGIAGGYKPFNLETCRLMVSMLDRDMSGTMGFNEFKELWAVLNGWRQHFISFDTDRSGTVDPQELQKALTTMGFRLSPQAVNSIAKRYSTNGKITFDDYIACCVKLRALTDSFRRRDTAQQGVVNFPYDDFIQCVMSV
Sequence of UniProt Q96CQ1 (Q96CQ1 whole entry, looked up): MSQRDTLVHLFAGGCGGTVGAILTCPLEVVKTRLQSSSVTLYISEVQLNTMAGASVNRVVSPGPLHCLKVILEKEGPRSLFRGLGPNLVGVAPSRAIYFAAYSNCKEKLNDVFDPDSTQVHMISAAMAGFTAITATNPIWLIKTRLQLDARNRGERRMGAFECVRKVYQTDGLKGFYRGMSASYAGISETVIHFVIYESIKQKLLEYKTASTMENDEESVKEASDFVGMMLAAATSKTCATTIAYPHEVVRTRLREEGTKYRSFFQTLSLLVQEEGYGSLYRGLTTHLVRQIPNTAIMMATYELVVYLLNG
Sequence of UniProt Q9BZD2 (Q9BZD2 whole entry, looked up): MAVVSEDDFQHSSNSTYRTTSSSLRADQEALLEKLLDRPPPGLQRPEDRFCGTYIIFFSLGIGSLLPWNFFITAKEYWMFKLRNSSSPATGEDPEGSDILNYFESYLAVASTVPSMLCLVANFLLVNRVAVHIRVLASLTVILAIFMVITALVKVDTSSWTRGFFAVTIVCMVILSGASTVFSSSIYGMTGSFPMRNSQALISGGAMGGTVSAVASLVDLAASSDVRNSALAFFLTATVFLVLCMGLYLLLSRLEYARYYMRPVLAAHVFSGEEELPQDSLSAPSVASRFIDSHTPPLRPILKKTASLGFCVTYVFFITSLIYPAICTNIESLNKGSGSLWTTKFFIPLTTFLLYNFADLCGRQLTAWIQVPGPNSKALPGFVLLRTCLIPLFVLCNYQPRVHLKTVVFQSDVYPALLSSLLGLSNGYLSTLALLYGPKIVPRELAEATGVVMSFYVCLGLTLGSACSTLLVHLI
Sequence of UniProt Q658P3 (Q658P3 whole entry, looked up): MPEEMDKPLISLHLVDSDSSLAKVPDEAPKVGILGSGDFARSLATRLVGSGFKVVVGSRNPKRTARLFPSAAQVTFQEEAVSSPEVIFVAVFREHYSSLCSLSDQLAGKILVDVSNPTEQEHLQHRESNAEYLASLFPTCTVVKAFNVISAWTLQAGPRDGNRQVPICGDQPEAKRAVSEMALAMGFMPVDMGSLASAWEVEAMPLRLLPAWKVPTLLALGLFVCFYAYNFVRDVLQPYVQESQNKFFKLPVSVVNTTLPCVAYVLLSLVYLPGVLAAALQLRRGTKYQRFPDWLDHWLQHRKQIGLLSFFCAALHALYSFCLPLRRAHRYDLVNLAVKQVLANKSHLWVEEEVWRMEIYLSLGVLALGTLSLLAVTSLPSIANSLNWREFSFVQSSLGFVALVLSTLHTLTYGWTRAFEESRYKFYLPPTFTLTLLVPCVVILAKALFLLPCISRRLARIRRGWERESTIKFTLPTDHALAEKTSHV
Sequence of UniProt P62318 (P62318 whole entry, looked up): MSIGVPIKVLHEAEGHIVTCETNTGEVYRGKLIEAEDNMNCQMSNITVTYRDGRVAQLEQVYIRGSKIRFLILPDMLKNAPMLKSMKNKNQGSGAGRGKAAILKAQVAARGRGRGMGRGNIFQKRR
Sequence of UniProt Q96CW6 (Q96CW6 whole entry, looked up): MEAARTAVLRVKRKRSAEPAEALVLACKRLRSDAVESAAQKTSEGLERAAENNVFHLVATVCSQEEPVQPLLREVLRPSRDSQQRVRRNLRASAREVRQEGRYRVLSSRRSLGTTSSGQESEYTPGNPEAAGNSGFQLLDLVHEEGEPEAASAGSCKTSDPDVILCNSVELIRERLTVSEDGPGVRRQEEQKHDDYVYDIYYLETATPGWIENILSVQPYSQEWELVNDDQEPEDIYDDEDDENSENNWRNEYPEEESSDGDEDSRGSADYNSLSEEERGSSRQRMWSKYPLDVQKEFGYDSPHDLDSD

Compound in one assay: C1=CC=C2C(=C1)C3=NNC4=CC=CC(=C43)C2=O
Description: log2 fold change, soluble protein after heating vs DMSO (PISA); higher = thermal stabilisation; K562 cells, 10 uM, 30 min; active = over 0.2 and 3.5 SD of the protein, either way, in both replicates (recomputed). Summed up:
(§1)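 Soluble protein was quantified by TMTpro 16plex LC-MS/MS after channel sums were equalised. It was obtained as the supernatant after 21,000xg for 90 min from pooled aliquots of K562 cells (2×10^6 cells/mL, 10 μM compound, 30 min) heated for 3 min across 48°C-58°C and extracted in PBS with 0.5% NP-40 at 4°C. Thermal stability values are relative to control samples and come from duplicates. They are given as log2 fold changes.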
On to THYN1 (UniProt Q9P016), for which the log2 fold change is 0.145.
SLC44A2 isoform 2 (UniProt Q8IWA5): the log2 fold change was -0.065.
As to SLC25A36 (UniProt Q96CQ1), the log2 fold change was -0.034.
Still for that read-out and setting: the same measure for TEX30 (UniProt Q5JUR7): 0.046; for TLK1 (UniProt Q9UKI8): -0.034.
Regarding SRI (UniProt P30626), the log2 fold change was 0.016.
The same measure, in the same setting: the same measure for SLC35F6 (UniProt Q8N357): -0.024.
Still for that read-out and setting: the result for SPTBN4 (UniProt Q9H254) reads 0.061; that for SNRPD3 (UniProt P62318), -0.076.
The same measure, in the same setting: the result for SLC29A3 (UniProt Q9BZD2) reads 0; that for SLC27A1 (UniProt Q6PCB7), 0.012; that for SLC30A7 (UniProt Q8NEW0), 0.004.
As to SLC7A6OS (UniProt Q96CW6), the log2 fold change is -0.025.
Turning to STEAP3 isoform 2 (UniProt Q658P3), the log2 fold change was 0.004.
TAX1BP1 (UniProt Q86VP1): the log2 fold change was -0.006.

Compound in the next assay: C1CCN(C1)C(=O)NC2=CC=CC(=C2)NC3=NC=C(C(=N3)NCCC4=CN=CN4)Br
The description is as above. Summed up:
as §1
Turning to STAT3 (UniProt P40763), the log2 fold change was -0.01.
For the target SNX3 (UniProt O60493), the log2 fold change is 0.026.
SLC25A42 (UniProt Q86VD7): the log2 fold change is -0.086.
Turning to STRN (UniProt O43815), the log2 fold change was -0.124.
On to SNX11 (UniProt Q9Y5W9), for which the log2 fold change was -0.079.
For the target STARD3NL (UniProt O95772), the log2 fold change was -0.013.
Still for that read-out and setting: the same measure for SNX12 isoform 1 (UniProt Q9UMY4): 0.048.
As for SRC isoform 2 (UniProt P12931), the log2 fold change is -0.073.
Still for that read-out and setting: the same measure for SLIRP (UniProt Q9GZT3): -0.013; for SPG11 (UniProt Q96JI7): 0.405; for TMBIM1 (UniProt Q969X1): 0.172.
As for TJP2 isoform 7 (UniProt Q9UDY2), the log2 fold change was -0.08.
On the same count and under the same terms, the same measure for SMAD2 (UniProt Q15796): -0.034; for TERF2IP (UniProt Q9NYB0): -0.047.
Turning to STK25 (UniProt O00506), the log2 fold change was 0.026.
Same read-out and setting: the same measure for STARD7 (UniProt Q9NQZ5): 0.006; for TCERG1 (UniProt O14776): -0.104; for SREK1 isoform 2 (UniProt Q8WXA9): -0.126.
For TBC1D23 (UniProt Q9NUY8), the log2 fold change is -0.036.
The same measure, in the same setting: the result for TGFBI (UniProt Q15582) reads -0.037; that for TFRC (UniProt P02786), 0.006; that for SSR4 (UniProt P51571), 0.
The same measure, in the same setting: the result for THYN1 (UniProt Q9P016) reads -0.002; that for SLC44A2 isoform 2 (UniProt Q8IWA5), -0.105.
Take SLC25A36 (UniProt Q96CQ1): the log2 fold change is 0.053.
The same measure, in the same setting: the result for TEX30 (UniProt Q5JUR7) reads -0.147; that for TLK1 (UniProt Q9UKI8), -0.032.
The same measure, in the same setting: the result for SRI (UniProt P30626) reads -0.037; that for SLC35F6 (UniProt Q8N357), -0.057; that for SPTBN4 (UniProt Q9H254), 0.066.
Same read-out and setting: the same measure for SNRPD3 (UniProt P62318): 0.068.
SLC29A3 (UniProt Q9BZD2): the log2 fold change is 0.074.
With SLC27A1 (UniProt Q6PCB7), the log2 fold change was -0.411 (active).
On the same count and under the same terms, the same measure for SLC30A7 (UniProt Q8NEW0): 0.016; for SLC7A6OS (UniProt Q96CW6): -0.015; for STEAP3 isoform 2 (UniProt Q658P3): -0.036.
The same measure, in the same setting: the result for TAX1BP1 (UniProt Q86VP1) reads -0.015.
